For 66 molecules, cytotoxicity call results are on record in the antibiotic and cytotoxicity screens of Wong et al. (2023).

Hit rate of the full screen: of about 39,000 compounds, about 3,300 (8.5%) were called active. The entries come from a sample that favours actives as a whole.

The assay relates to HepG2. As to the kind of experiment: cytotoxicity call (relative viability < 0.9). Particulars: 10 µM.
As to `C[C@@H]1CCCCO[C@H](CN(C)Cc2ccc(Cl)c(Cl)c2)[C@@H](C)CN([C@@H](C)CO)C(=O)c2cc(NC(=O)Cc3ccccc3)ccc2O1`, the cytotoxicity call was “inactive”.
As to `C[C@@H]1CCCCO[C@H](CN(C)C(=O)c2ccncc2)[C@H](C)CN([C@@H](C)CO)C(=O)c2cc(NS(=O)(=O)c3ccc(Cl)cc3)ccc2O1`, the cytotoxicity call is “inactive”.
Next, `C[C@H]1CN([C@@H](C)CO)C(=O)Cc2cc(NC(=O)Nc3ccc(F)cc3)ccc2O[C@H]1CN(C)Cc1ccc(Cl)c(Cl)c1`: “active”; `C[C@@H]1CN([C@@H](C)CO)C(=O)c2cc(NS(=O)(=O)c3ccc(F)cc3)ccc2O[C@@H]1CN(C)Cc1ccc(Oc2ccccc2)cc1`: “active”; `C[C@H](CO)N1C[C@H](C)[C@@H](CN(C)C(=O)Nc2ccc(F)cc2)Oc2c(NC(=O)c3ccc(-c4nccs4)cc3)cccc2C1=O`: “inactive”.
Next, `CCCNC(=O)N1C[C@@H](O)COC[C@H]2O[C@@H](CC(=O)N3CCOCC3)CC[C@@H]21`: “inactive”.
Next, `C[C@@H]1CCCCO[C@H](CN(C)C(=O)C2CCCCC2)[C@@H](C)CN([C@H](C)CO)C(=O)c2cc(NC(=O)NC3CCCCC3)ccc2O1`: “inactive”.
As for `Cc1ccc(S(=O)(=O)N(C)C[C@H]2OCCCC[C@@H](C)Oc3ccc(NC(=O)Cc4ccccc4)cc3C(=O)N([C@@H](C)CO)C[C@@H]2C)cc1`, the cytotoxicity call is “inactive”.
The value for `C[C@@H]1CN([C@@H](C)CO)C(=O)Cc2cc(NC(=O)Nc3cccc4ccccc34)ccc2O[C@H]1CN(C)C(=O)Nc1ccc2c(c1)OCO2` was “inactive”; that for `C[C@@H]1CN([C@@H](C)CO)C(=O)c2cc(NS(=O)(=O)c3cccs3)ccc2O[C@@H]1CN(C)S(=O)(=O)c1cn(C)cn1` was “inactive”.
The value for `C[C@@H]1O[C@@H](O[C@@H]2[C@@H](O)[C@H](C)O[C@@H](OC[C@H]3O[C@@H](Oc4c(-c5ccc(O)c(O)c5)oc5cc(O)cc(O)c5c4=O)[C@@H](O)[C@@H](O)[C@@H]3O)[C@@H]2O)[C@H](O)[C@H](O)[C@H]1O` was “inactive”.
The value for `O=C(C[C@H]1C[C@@H]2c3cc(NC(=O)Cc4ccncc4)ccc3O[C@@H]2[C@H](CO)O1)NCCN1CCCCC1` was “inactive”; that for `C[C@H](CO)N1C[C@H](C)[C@H](CN(C)C(=O)Nc2ccc(C(F)(F)F)cc2)OCc2cnnn2CCCC1=O` was “active”.
For `COCCCNC(=O)C[C@H]1SC(=N)NC1=O`, the cytotoxicity call is “inactive”.
The value for `Cc1ccc(S(=O)(=O)Nc2ccc3c(c2)C(=O)N([C@@H](C)CO)C[C@@H](C)[C@@H](CN(C)C(=O)Nc2ccccc2)OCCCC[C@H](C)O3)cc1` was “inactive”.
The value for `NC(=S)CS(=O)(=O)c1ccccn1` was “inactive”; that for `COc1ccc(NC(=O)Nc2ccc3c(c2)C(=O)N([C@@H](C)CO)C[C@H](C)[C@H](CN(C)C(=O)NC2CCCCC2)OCCCC[C@H](C)O3)cc1` was “inactive”.
The value for `COc1ccc([C@@H]2CC=CC[C@H](C)Oc3ccccc3C(=O)N(C)[C@H](Cc3ccccc3)C(=O)N2)c(OC)c1` was “inactive”.
Take `COc1ccc(CN(C)C[C@H]2OCCCC[C@H](C)Oc3ccc(NC(=O)CCC(F)(F)F)cc3C(=O)N([C@@H](C)CO)C[C@H]2C)cc1`: the cytotoxicity call is “inactive”.
Next, `C[C@@H]1CCCCO[C@@H](CN(C)C(=O)Nc2ccc3c(c2)OCO3)[C@@H](C)CN([C@@H](C)CO)C(=O)c2cc(NC(=O)Nc3ccc(C(F)(F)F)cc3)ccc2O1`: “inactive”; `O=C(C[C@@H]1CC[C@H]2[C@@H](COC[C@@H](O)CN2Cc2cc(F)ccc2F)O1)N[C@@H]1CCN(Cc2ccccc2)C1`: “inactive”.
With `C[C@@H]1CN([C@@H](C)CO)C(=O)c2cc(NS(=O)(=O)c3ccccc3)ccc2O[C@@H](C)CCCCO[C@@H]1CN(C)C(=O)Nc1ccc2c(c1)OCO2`, the cytotoxicity call is “inactive”.
Take `C[C@H](CO)N1C[C@H](C)[C@H](CN(C)Cc2ccc(Cl)c(Cl)c2)Oc2ccc(NC(=O)NC3CCCCC3)cc2CC1=O`: the cytotoxicity call was “inactive”.
In the case of `CN1CCN(C(=O)C[C@@H]2CC[C@H]3[C@@H](COC[C@@H](O)CN3C(=O)C3CCOCC3)O2)CC1`, the cytotoxicity call is “inactive”.
Next, `C[C@H]1CN([C@@H](C)CO)C(=O)c2cc(NS(=O)(=O)c3ccc(Cl)cc3)ccc2O[C@@H]1CN(C)Cc1ccc(Oc2ccccc2)cc1`: “active”.
With `C[C@@H]1CCCCO[C@@H](CN(C)S(C)(=O)=O)[C@@H](C)CN([C@@H](C)CO)C(=O)c2cc(NS(=O)(=O)c3ccc(F)cc3)ccc2O1`, the cytotoxicity call was “inactive”.
Next, `C[C@@H]1CN([C@@H](C)CO)C(=O)c2cccc(NC(=O)Nc3ccc(C(F)(F)F)cc3)c2O[C@H]1CN(C)S(=O)(=O)c1ccc(Cl)cc1`: “inactive”; `CN(C)CCC=C1c2ccccc2C=Cc2ccccc21.Cl`: “active”; `C[C@H](CO)N1C[C@H](C)[C@@H](CN(C)S(=O)(=O)c2cn(C)cn2)Oc2ncc(C#CCN(C)C)cc2C1=O`: “inactive”.
The value for `C[C@H](CO)N1C[C@H](C)[C@@H](CN(C)C(=O)CCC(F)(F)F)OCCCC[C@H](C)Oc2ccc(NC(=O)CCC(F)(F)F)cc2C1=O` was “inactive”.
The value for `CCc1cc(C(N)=O)c(N)s1` was “inactive”; that for `NNC(=O)c1nnn(-c2nonc2N)c1CN1CCCCC1` was “inactive”; that for `Cc1noc(C)c1NC(=O)Nc1ccc2c(c1)C(=O)N([C@@H](C)CO)C[C@@H](C)[C@H](CN(C)C(=O)Nc1ccc3c(c1)OCO3)OCCCC[C@H](C)O2` was “inactive”.
For the molecule `CCN1CCN(C2=C(NS(=O)(=O)c3ccc(Br)cc3)C(=O)c3ccccc3C2=O)CC1`, the cytotoxicity call is “active”.
In the case of `C[C@H]1CN([C@@H](C)CO)C(=O)c2cccc(NS(=O)(=O)c3ccc(F)cc3)c2O[C@H]1CN(C)Cc1ccc(-c2ccccc2)cc1`, the cytotoxicity call was “inactive”.
As to `C[C@H](CO)N1C[C@H](C)[C@@H](CN(C)S(=O)(=O)c2ccccc2)Oc2ccc(NS(=O)(=O)c3cn(C)cn3)cc2C1=O`, the cytotoxicity call was “inactive”.
Next, `CC(=O)OC1CCC2(C)C(CCC3(C)C2CCC24OC(=O)C5(CCC(C)C(C)C52)CCC34C)C1(C)C` (stereo unspecified): “inactive”; `COc1ccc(NC(=O)Nc2ccc3c(c2)C(=O)N([C@H](C)CO)C[C@@H](C)[C@H](CN(C)Cc2ccc(C(F)(F)F)cc2)OCCCC[C@@H](C)O3)cc1`: “active”.
Next, `C[C@H](CO)N1C[C@H](C)[C@@H](CN(C)C(=O)Nc2ccccc2)Oc2ccc(NC(=O)CCN3CCOCC3)cc2CC1=O`: “inactive”; `CCN(CC)CCOCCOC(=O)C(CC)(CC)c1ccccc1.O=C(O)CC(O)(CC(=O)O)C(=O)O`: “inactive”.
The value for `Cc1ccc(S(=O)(=O)N(C)C[C@@H]2Oc3ncc(C#CC4(O)CCCC4)cc3C(=O)N([C@@H](C)CO)C[C@H]2C)cc1` was “inactive”; that for `COc1ccc(NC(=O)Nc2ccc3c(c2)C(=O)N([C@@H](C)CO)C[C@@H](C)[C@@H](CN(C)Cc2ccc(C(F)(F)F)cc2)O3)cc1` was “active”; that for `CC(C)(C)S(=O)N1Cc2cc(C(=O)N[C@@H]3CCN(Cc4ccccc4)C3)nc(-c3cccc(-c4cccc(F)c4)c3)c2[C@@H]1CCO` (stereo partly specified) was “inactive”.
Consider `COc1ccc(C(=O)Nc2ccc3c(c2)C(=O)N(C)[C@H]2CC[C@@H](CC(=O)NCC4CC4)O[C@H]2CO3)cc1`, for which the cytotoxicity call is “inactive”.
`C[C@H]1CN([C@@H](C)CO)C(=O)c2cc(NS(=O)(=O)c3ccc(Cl)cc3)ccc2O[C@H]1CN(C)Cc1ccc(Cl)c(Cl)c1`: the cytotoxicity call was “active”.
For the molecule `Cc1noc(C)c1NC(=O)N(C)C[C@H]1OCCCC[C@@H](C)Oc2ccc(NC(=O)Cc3ccccc3)cc2C(=O)N([C@H](C)CO)C[C@@H]1C`, the cytotoxicity call is “inactive”.
The value for `COC(=O)CNC(=O)c1ccc(S(=O)(=O)N2CCOCC2)cc1` was “inactive”; that for `COC(=O)c1c(CC[C@@H](CO)NC(=O)N[C@H](Cc2ccccc2)Cn2cc(-c3ccccc3N)nn2)oc(C(C)=O)c1C(=O)OC` was “inactive”.
The value for `COc1ccc(NC(=O)Nc2ccc3c(c2)C(=O)N([C@H](C)CO)C[C@@H](C)[C@@H](CN(C)S(=O)(=O)c2cccs2)OCCCC[C@H](C)O3)cc1` was “inactive”; that for `C[C@@H]1CN([C@@H](C)CO)C(=O)c2cc(NC(=O)Nc3cccc4ccccc34)ccc2O[C@@H]1CN(C)Cc1ccc(C(F)(F)F)cc1` was “active”; that for `COc1ccc(S(=O)(=O)N(C)C[C@@H]2Oc3ccc(NS(=O)(=O)c4cn(C)cn4)cc3C(=O)N([C@H](C)CO)C[C@@H]2C)cc1` was “inactive”.
The value for `C[C@@H]1CN([C@@H](C)CO)C(=O)c2c(c3ccccc3n2C)-c2ccccc2CO[C@H]1CN(C)CC1CCCCC1` was “inactive”; that for `COc1ccc(S(=O)(=O)N2C[C@@H](O)COC[C@@H]3O[C@@H](CC(=O)NCc4ccc(Cl)c(Cl)c4)CC[C@H]32)cc1` was “active”; that for `C[C@@H]1CN([C@@H](C)CO)C(=O)c2cc(NC(=O)Nc3ccc(C(F)(F)F)cc3)ccc2O[C@@H](C)CCCCO[C@@H]1CN(C)S(=O)(=O)c1cn(C)cn1` was “inactive”.
`CC(=O)OC[C@@H](OC(C)=O)[C@H](OC(C)=O)[C@H](OC(C)=O)[C@H](OC(C)=O)[C@@H](COC(C)=O)OC(C)=O`: the cytotoxicity call is “inactive”.
For `CN(C)CCCNC(=O)C[C@H]1CC[C@H]2[C@@H](COc3ccc(NC(=O)c4ccc5c(c4)OCO5)cc3C(=O)N2C)O1`, the cytotoxicity call was “inactive”.
Turning to `FC(F)(F)c1nc2ccccc2[nH]1`, the cytotoxicity call was “inactive”.
Next, `CC(=O)N(O)CCC[C@H]1NC(=O)CNC(=O)CNC(=O)CNC(=O)[C@@H](CCCN(O)C(C)=O)NC(=O)[C@@H](CCCN(O)C(C)=O)NC1=O`: “inactive”; `C[C@H](CO)N1C[C@H](C)[C@@H](CN(C)S(=O)(=O)c2cccs2)Oc2c(NC(=O)CCCN(C)C)cccc2C1=O`: “inactive”.
The value for `C[C@H]1CN([C@@H](C)CO)C(=O)c2cccc(NC(=O)C3CC3)c2O[C@@H]1CN(C)S(=O)(=O)c1ccccc1` was “inactive”.
The value for `C[C@@H]1CN([C@@H](C)CO)C(=O)c2cc(C#CCN(C)C)cnc2O[C@@H]1CN(C)S(C)(=O)=O` was “inactive”.
In the case of `C[C@@H]1CCCCO[C@@H](CN(C)C(=O)Cc2ccccc2)[C@H](C)CN([C@@H](C)CO)C(=O)c2cc(NC(=O)Nc3ccccc3)ccc2O1`, the cytotoxicity call is “inactive”.
For the molecule `COC(=O)CCCCCCC(=O)N/N=C/[C@H](O)[C@@H](O)[C@@H](O)[C@H](O)C(=O)O`, the cytotoxicity call is “inactive”.
As to `C[C@H]1CN([C@@H](C)CO)C(=O)Cc2cc(NS(=O)(=O)c3ccccc3)ccc2O[C@H]1CN(C)CC1CC1`, the cytotoxicity call is “inactive”.
Next, `Cc1noc(C)c1S(=O)(=O)Nc1ccc2c(c1)C(=O)N([C@@H](C)CO)C[C@@H](C)[C@@H](CN(C)S(=O)(=O)c1ccccc1)O2`: “inactive”.
Next, `O=C(Cn1ccc([N+](=O)[O-])n1)N1CCOCC1`: “inactive”.
